Compound activity from PubChem.
Sampled rows, rich in hits. Any-hit rate of the full collection: about 2.4%.
Cruzain inh Det – qHTS Assay for Promiscuous and Specific Inhibitors of Cruzain (with detergent); Potency, µM, inactives show max response, negative = inhibition, actives largely listed as inhibitors; 200,000 compounds, 0.43% hits; purified cruzain, Z-FR-AMC fluorescence, 0.01% Triton; Cruzipain (Trypanosoma cruzi), P25779;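 further: plate controls were neutral wells for no effect and buffer without enzyme for full effect; nearly all actives have a fitted effect of over 40% in size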
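Z-FR-AMC hydrolysis (2 uM substrate) by cruzain (1.5 nM) monitored kinetically at ex 360/em 450 nm after 15 min room-temperature compound exposure; 0.01% Triton X-100, pH 5.5, 5 mM DTT.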
Cruzain inh noDet – qHTS Assay for Promiscuous and Specific Inhibitors of Cruzain (without detergent); purified cruzain, Z-FR-AMC fluorescence, no detergent; Potency, µM, inactives show max response, negative = inhibition, usual class: inhibitors; 200,000 compounds, 2.3% hits;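 further: plate controls were enzyme without inhibitor for no effect and buffer without enzyme for full effect; nearly all actives have a fitted effect of over 40% in size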
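Purified cruzain at 1.5 nM, pre-incubated 15 min with compound at room temperature in 100 mM sodium acetate pH 5.5, 5 mM DTT, 0.00005% Triton X-100. Reaction started with 2 uM Z-FR-AMC; AMC fluorescence increase over 60 s gives rate.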
Papain counter – qHTS Assay for Inhibitors of Papain: Counterscreen for Cruzain Assay; shares compounds with Cruzain inh Det; purified papain, Z-FR-AMC fluorescence cleavage; Potency, µM, for the others: max response, negative = inhibition, most hits filed as inhibitors; 410 compounds, 41% hits; AID 2161, 2009;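 further: 0% = no-compound wells and -100% = no-enzyme wells; nearly all actives have a fitted effect of over 35% in size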
Target sequence (P00784 whole entry, looked up): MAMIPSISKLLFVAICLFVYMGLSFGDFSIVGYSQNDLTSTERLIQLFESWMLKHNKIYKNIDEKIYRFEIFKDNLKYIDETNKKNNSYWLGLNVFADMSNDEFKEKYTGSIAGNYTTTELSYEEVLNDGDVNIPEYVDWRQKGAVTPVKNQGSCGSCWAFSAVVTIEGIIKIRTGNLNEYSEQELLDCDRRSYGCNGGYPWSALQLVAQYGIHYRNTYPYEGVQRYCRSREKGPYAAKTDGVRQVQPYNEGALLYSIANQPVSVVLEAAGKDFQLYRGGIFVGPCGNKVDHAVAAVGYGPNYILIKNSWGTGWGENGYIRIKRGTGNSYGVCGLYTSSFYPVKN
Starred values were filed as active, the others as inactive; ? = inconclusive; . = no result given. The call rests on the fitted dose curve; in most records, active means well fitted curve in the direction sought with a large enough effect; inconclusive means small, poorly fitted or top-dose-only effect, or another doubt; inactive means no such curve, though single readings can be large; an effect the other way counts as inactive or inconclusive. Potency means the concentration at half of the fitted maximal effect.

SMILES	Cruzain inh Det	Cruzain inh noDet	Papain counter
CCNc1nc(C#N)nc(NCC)n1	.	.	-8%
COCCOC(=O)c1c(N)n(Cc2ccco2)c2nc3ccccc3nc12	-5%	0%	.
COc1ccc(N2CCN(C(=O)c3cn(C)c4ccc(S(=O)(=O)N(C)C5CCCCC5)cc4c3=O)CC2)cc1	-1%	-7%	.
COc1cccc(NC(=O)C(Sc2nnc(Nc3ccccc3C)s2)c2ccccc2)c1 (stereo not given)	-2%	?	.
O=C(CNC(=O)C1CCCCC1)OCC(=O)c1cccc(Cl)c1	.	.	14µM*
CCC(=O)Nc1nc(C)c(-c2csc(Nc3ccc(S(=O)(=O)Nc4cc(C)on4)cc3)n2)s1	-1%	-18%	.
Cc1ccc(CCNC(=O)c2oc(=O)c3ccccc3c2-c2ccc(C)cc2)cc1	-6%	3%	.
COc1cccc(NC(=O)CN(C)S(=O)(=O)c2cccs2)c1	-2%	-16%	.
CCc1ccc(OCCn2c(CCNC(=O)C3CCCCC3)nc3ccccc32)cc1	.	.	-5%
O=C(c1ccc2c(c1)N(Cc1c(F)cccc1Cl)C(=O)c1ccccc1S2)N1CCCC1	1%	7%	.
Cc1ccc(S(=O)(=O)Nc2nc3ccccc3nc2NCc2ccco2)cc1	-9%	?	.
COc1ccccc1[C@@H]1C(c2ccc(F)cc2)=NN(c2ccccc2)[C@H]1C(=O)N1CCOC1=O	-10%	?	.
COc1ccc(Cl)cc1Nc1nc(-c2sc(NC(=O)C(C)(C)C)nc2C)cs1	2%	-24%	.
COc1cc(NC(=O)COc2cccc(OC)c2)cc(OC)c1	-6%	-12%	.
CCc1ccc(C(=O)COC(=O)CNC(=O)C2CCCCC2)cc1	.	.	-21%
O=C(CNC(=O)C1CCCCC1)OCC(=O)c1ccc(-c2ccccc2)cc1	.	.	-19%
CCc1ccc(-c2cc3c(N4CCN(c5ccccc5)CC4)nccn3n2)cc1	-5%	-5%	.
Cc1ccc(C2N3CC4(C)CN2CC(c2ccccc2)(C3)C4=O)cc1 (stereo not given)	-1%	12%	.
O=C(c1ccc(OCCN2CCCCC2)cc1)c1c(-c2ccc(O)cc2)sc2cc(O)ccc12	-5%	-12%	-3%
COc1ccccc1NC(=O)c1c(NC(=O)c2ccco2)sc2c1CCC(C(C)(C)C)C2 (stereo not given)	-1%	-6%	.
O=C(CNC(=O)c1ccccc1)OC(C(=O)Nc1cc(C(F)(F)F)ccc1Cl)c1ccccc1 (stereo not given)	7.1µM*	10µM*	-17%
CCOP(=O)(OCC)c1nc(-c2ccc(C)cc2)oc1NCc1ccccc1	-10%	?	.
O=C(COC(=O)CNC(=O)C1CCCCC1)NC1CCCC1	.	.	32µM*
COC(=O)Cn1c(SCCOc2ccccc2OC)nc2ccccc21	-2%	9%	.
Cc1ccc(N2CC(C(=O)Nc3nnc(C)s3)CC2=O)cc1 (stereo not given)	2%	8%	.
SMILES	Cruzain inh Det	Cruzain inh noDet	Papain counter
O=C(Nc1ccc2nc(SCC(=O)N3CCc4ccccc43)sc2c1)c1cccc(Cl)c1	-1%	?	.
O=C(Cn1c2ncccc2c(=O)n1-c1ccccc1)NCc1ccccc1Cl	-1%	3%	.
CCc1ccc(-n2nc(C)c3c(C)cc(=O)n(CC(=O)N(CC)Cc4ccccc4)c32)cc1	0%	9%	.
O=C(CNC(=O)C1CCCCC1)OCC(=O)c1ccc([N+](=O)[O-])cc1	.	.	16µM*
CCOc1ccc(/C=C/c2nc(C#N)c(NCc3ccccc3)o2)cc1	-6%	3%	.
CCOC(=O)C(C(=O)OCC)N(C#N)c1nc(OC)nc(N(C)C)n1	3.5µM*	10µM*	28µM*
O=C1O/C(=C\c2ccccc2)c2ccccc21	-10%	-13%	.
CCc1ccc(OCCCn2c(CCNC(=O)C3CCCCC3)nc3ccccc32)cc1	.	.	16µM*
CC(C)OC(=O)c1c(N)n(Cc2ccco2)c2nc3ccccc3nc12	11µM*	13µM*	-2%
CCOC(=O)C(C(=O)OCC)N(C#N)c1nc(SC)nc(N(C)C)n1	2.5µM*	3.2µM*	16µM*
COc1cc(NS(=O)(=O)c2ccc(-c3cc(C)no3)cc2)cc(OC)c1	-8%	-4%	.
CCOC(=O)CSc1nc2c(c(-c3ccc(C)o3)c1C#N)CCCC2	-11%	23%	.
COc1cc2c(cc1NC(=O)Nc1ccccc1)oc1ccccc12	7%	?	.
CN(C)CCCc1cc(C(=O)Nc2ccc(-c3ccncc3)cc2)ccc1O	-3%	-5%	.
CCSc1nnc(NC(=O)C2Cc3ccccc3CN2S(=O)(=O)CC)s1 (stereo not given)	-9%	-6%	.
COc1ccc2[nH]cc(CCN=C(NC(=O)c3cccc(Cl)c3)Nc3nc(C)cc(C)n3)c2c1	-1%	-29%	.
COc1ccc(Oc2ncc3nc(C)c(=O)n(C4CC4)c3n2)cc1	0%	-13%	.
Cc1ccc(NC(=O)c2cnn(-c3ccc(C)c(C)c3)c2C2CCN(C(=O)OC(C)(C)C)CC2)c(C)c1	4%	21%	.
